Among the data in PubChem BioAssay AID570 (The Scripps Research Institute Molecular Screening Center, 2006) are inhibition values, retold here.

Each structure is given as a SMILES string. About 45 (0.07%) of roughly 65,000 compounds were called active. Many of the other results were omitted from the sample, so actives are more common in it than they were. A number with no mark means an inactive call.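 Rule for the calls: active = inhibition above the mean of compound-free control plate wells plus 3 SD (cut at about 14% in these data); inactive = the rest.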

This experiment concerns the target Collagenase 3 (Homo sapiens) (UniProt P45452). In words: human MMP13 inhibitors, primary screen, biochemical, FRET peptide cleavage (AID 570).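 Note: 0% = DMSO wells and 100% = wells with reference MMP-13 inhibitor after basal subtraction.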 The settings on record: MMP-13 fTHP FRET cleavage, Mca fluorescence; at 4 µM; hits give high values.
Turning to `CCOc1ccc(C(=O)Nc2ccncc2)cc1`, the inhibition (in general, the change of the read-out against control, counted positive when it falls) is 3.1%.

`O=C(NCCN1CCOCC1)[C@H](Cc1ccccc1)N1C(=O)c2ccccc2C1=O`: the inhibition is 0.6%.

With `COc1cc(Cl)c(S(=O)(=O)n2cnc(C)c2)cc1Cl`, the inhibition was -1%.

`O=C(NCCN1C(=O)C2C3C=CC(C3)C2C1=O)Nc1ccccn1` (centres undefined): the inhibition was 7.3%.

For the compound `C=CCSc1nnc(Cn2c(=O)sc3ccccc32)n1C`, the inhibition is -10.7%.

In the case of `CC(C)OC(=O)c1cc(NC(=O)C2C3CCC(O3)C2C(=O)O)cc(C(=O)OC(C)C)c1` (centres undefined), the inhibition is -25.2%.

For the compound `Cc1noc(C)c1S(=O)(=O)N1CCCC(C(=O)Nc2nccs2)C1` (centres undefined), the inhibition is 6.5%.

Take `CCOC(=O)CSc1nc2c(sc(=S)n2CCc2ccccc2)c(=O)n1Cc1ccco1`: the inhibition was 2.4%.

With `CCCc1nc2c3cnn(-c4cccc(Cl)c4)c3ncn2n1`, the inhibition is -4.1%.

In the case of `Cn1c(/C(C#N)=C2/CCCCCN2)nc2ccccc21`, the inhibition was 12.4%.

`Cn1c(=O)c2c(nc(SCCNS(=O)(=O)c3ccccc3)n2C)n(C)c1=O`: the inhibition was -2.9%.

In the case of `NC(CSC12CC3CC(CC(C3)C1)C2)C(=O)O` (centres undefined), the inhibition was 2.6%.

As to `O=C(Nc1cccc(C(=O)N2CCCC2)c1)c1ccccc1`, the inhibition was -0.2%.

`Cn1c(=O)n(CCc2ccccc2)c(=O)c2c1nc1n2CCCN1c1ccccc1`: the inhibition was -0.2%.

Take `O=C1C(C=NCC2CCCO2)=C(O)c2ccccc21` (centres undefined): the inhibition is 3.3%.

Consider `COc1ccccc1N(C(=O)Cn1nnc2ccccc21)C(C(=O)NCc1ccco1)c1ccc(C)o1` (centres undefined), for which the inhibition is 7.4%.

As for `CCCC(C(=O)N1CCOCC1)N1C(=O)C2C3C=CC(C3)C2C1=O` (centres undefined), the inhibition was 4.6%.

For `CCOC(=O)Cn1c(SC)nc2sc3c(c2c1=O)CC(C)(C)OC3`, the inhibition was 1.7%.

As to `Cc1nc2ccccc2c2oc(C(=O)NCC3CCCO3)cc12` (centres undefined), the inhibition was -8.8%.

Consider `CC1CCCC(NC(=O)CN2CCN(Cc3ccc(Cl)cc3)C2=O)C1C` (centres undefined), for which the inhibition was -0.6%.

Regarding `Cc1ccc(C(C)C)c(OCc2nnc(SCC(=O)Nc3nccs3)n2C)c1`, the inhibition was -0.8%.

As for `CC(C)c1ccc(-c2nn[nH]n2)cc1`, the inhibition is 0.3%.

Turning to `COc1ccccc1CNC(=O)C1CCCN(S(=O)(=O)c2cccc3cccnc23)C1` (centres undefined), the inhibition is 2.1%.

Consider `CCCCNC(=O)c1c[nH]c2ccc(S(=O)(=O)Nc3ccc(OCC)cc3)cc2c1=O`, for which the inhibition is -4.5%.

As to `N#CC(C(=O)c1ccc(S(=O)(=O)N2CCCCCC2)cc1)c1nc2ccccc2[nH]1` (centres undefined), the inhibition is -11.8%.

As to `CCC1CCCCN1C(=O)Nc1cccc(NC(=O)N2CCCCC2CC)c1` (centres undefined), the inhibition is -2.3%.

For `CC(C)(C)n1nnnc1C(c1ccc2ncccc2c1)N1CCSCC1` (centres undefined), the inhibition was -2.5%.

As to `N#CCSc1nc2ccccc2c(=O)n1-c1ccccc1`, the inhibition is -3.9%.

Take `CC1CCN(C(=O)Cn2cc(C(=O)c3ccco3)c3ccccc32)CC1`: the inhibition was -1.8%.

For the compound `CCN1C(=O)/C(=C2/Sc3ccccc3N2CCCS(=O)(=O)O)SC1=S`, the inhibition is 17.1% (active).

As to `O=C1Nc2c(Br)cc(Br)cc2C1(O)N1CCOCC1` (centres undefined), the inhibition is -2.4%.

In the case of `C=CCn1cnc2scc(-c3ccccc3)c2c1=O`, the inhibition was 0.5%.

Consider `CCn1cc(C(=O)N2CC=C(c3ccccc3)CC2)c(=O)c2ccc(C)nc21`, for which the inhibition is 0.8%.

Turning to `COc1ccc(Cn2nnc3c(=O)[nH]c(C4CCN(C(=O)c5ccccc5Cl)CC4)nc32)cc1`, the inhibition is 7.2%.

On to `O=C(CSc1nnc(-c2cccs2)n1-c1ccccc1)N1CCN(C(=O)c2ccco2)CC1`, for which the inhibition was 2.3%.

On to `CCOC(=O)N1CCN(S(=O)(=O)c2cc(Br)cc3c2N(C(=O)C2CC2)CC3)CC1`, for which the inhibition was 3%.

With `Cc1cccc2cc(CN(Cc3nnnn3Cc3ccccc3)C3CCCC3)c(=O)[nH]c12`, the inhibition is -8.4%.

As for `CN1CCN(c2cc(=O)n(-c3ccc(Cl)cc3)c(=O)[nH]2)CC1`, the inhibition is 0.4%.

For `CCN1CCN(Cc2nc3c(c(=O)n(C)c(=O)n3C)n2CC(=O)c2ccccc2)CC1`, the inhibition was -8.7%.
